PostGolgi ctrl – growth of the yeast control strain, post-Golgi counter-screen | efflux-deficient yeast background strain, growth absorbance A615, 16 h | inhibition, % at 10 µM | actives 5% (n = 98,000)
CYP2C9 activ – increases human cytochrome P450 2C9 activity | P11712 | recombinant CYP2C9, luciferin-H conversion, luminescence; stronger effect = higher value; factor 1 = untreated enzyme, 0 = blocked | activation factor at 5 µM | actives 1.4% (n = 96,000) | AID 1024;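 active = activation factor of 2 or more for CYP2C9 at a 5 µM dose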
CYP2C19 activ – increases human CYP2C19 enzyme activity. P33261. recombinant CYP2C19, luciferin-H EGE luminescence; stronger effect = higher value; 0 = fully inhibited enzyme, 1 = untreated enzyme. activation factor at 5 µM. 96,000 tested, under 10 active. AID 1025;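 active = activation factor of at least 2 at 5 µM in the primary screen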
Target sequence (P33261 whole entry, looked up): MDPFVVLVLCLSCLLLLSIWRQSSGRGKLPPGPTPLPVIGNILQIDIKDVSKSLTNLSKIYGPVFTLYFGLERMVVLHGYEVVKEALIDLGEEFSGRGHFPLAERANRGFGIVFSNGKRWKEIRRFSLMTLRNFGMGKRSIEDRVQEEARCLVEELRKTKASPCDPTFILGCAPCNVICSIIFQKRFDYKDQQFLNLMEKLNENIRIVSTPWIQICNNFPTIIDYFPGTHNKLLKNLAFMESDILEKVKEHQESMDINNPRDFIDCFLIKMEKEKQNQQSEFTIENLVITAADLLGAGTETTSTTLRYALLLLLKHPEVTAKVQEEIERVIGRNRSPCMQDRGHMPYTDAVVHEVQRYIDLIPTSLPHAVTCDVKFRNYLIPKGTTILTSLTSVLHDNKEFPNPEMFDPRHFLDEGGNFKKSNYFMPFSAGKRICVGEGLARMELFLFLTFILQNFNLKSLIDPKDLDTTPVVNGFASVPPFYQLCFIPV
PostGolgi yeast – growth inhibition of a yeast mutant, post-Golgi transport screen. post-Golgi transport phenotypic cell assay. inhibition, % at 10 µM. actives 0.9% (n = 98,000);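 also: yeast cells grown in 1536-well plates; yeast grown about 18 h at 30C before absorbance read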
CYP2C9 inhib – inhibitors of human CYP2C9; P11712; CYP2C9 Supersomes, luciferin-H conversion, luminescence; inhibition, % at 5 µM; actives 20% (n = 96,000); AID 777;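 active = blocking of liver enzyme CYP2C9 beyond about 50% at 5 µM, limit read from the data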
CYP2C19 inhib – blocks human cytochrome P450 2C19; P33261; CYP2C19 Supersomes, luciferin-H EGE luminescence, 30 min; inhibition, % at 5 µM; actives 21% (n = 96,000);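 active = CYP2C19 inhibition above a set limit at 5 µM in the primary screen, cut at about 50% in these data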
A number is an active result; . = inactive; / = not tested or not shown. Rows were chosen to be rich in hits. Some 32% of all compounds tested hit in one or more screens of this group. Rule as the data show it, unless noted: active = inhibition above about 30%; inactive = the rest.

SMILES	PostGolgi ctrl	CYP2C9 activ	CYP2C19 activ	PostGolgi yeast	CYP2C9 inhib	CYP2C19 inhib
COc1cc(N2C(=O)c3ccccc3C2=O)c(Cl)cc1C(=O)OCC(=O)NCc1ccco1	.	.	.	.	.	.
CCOC(=O)N1CCC(NC(=O)CN2C(=O)CCSc3ccccc32)CC1	.	.	.	.	.	.
COc1ccc(Cl)cc1NC(=O)NCCCl	.	.	.	.	.	.
Cc1ccc(SCC(=O)NC(C)(C)C)cc1	.	.	.	.	.	.
Cc1c(C)n(C(=O)CN2CCN(c3ccccn3)CC2)c2ccccc12	.	.	.	.	.	.
COc1ccc(C(=O)Nc2ccc(Cl)c(Cl)c2)c(OC)n1	.	.	.	.	.	.
COc1cc2c(cc1OC)C(C)N(C(=O)Cn1ncc3c1-c1ccccc1OC3)CC2 (configuration not stated)	.	.	.	.	.	.
Cc1cc(Nc2ncc(Cl)cc2Cl)n[nH]1	.	.	.	.	.	71
CCCCCNc1nc(-c2ccccc2)cs1	.	.	.	.	64	76
CCCN1C(=O)SC(CC(=O)Nc2ccccc2)C1=O (configuration not stated)	.	.	.	.	50.3	88.8
CCOC(=O)c1oc2c(CN3CCCCC3C)c(O)ccc2c(=O)c1-c1ccc(OC)c(OC)c1 (configuration not stated)	.	.	.	.	.	.
Cc1ccccc1C(=O)N=c1sccn1C	.	.	.	.	.	93.1
COc1ccccc1NC(=O)c1ccccc1SC	.	3.8	.	.	.	.
CC(C)(C)NC(=O)C1CCN(C(=O)c2ccc(Br)cc2)CC1	.	.	.	.	.	.
CC(C)CN1C(=S)SC(C)(C)C1n1oc(=O)n(-c2ccc(Cl)cc2)c1=O (configuration not stated)	.	.	.	.	88	66
CCOC(=O)NC(CC(=O)O)c1ccc(OC)cc1 (configuration not stated)	.	.	.	.	.	.
Clc1ccccc1-c1nc2ccccc2c2nncn12	.	.	.	.	.	62
CCOC(=O)c1ccc(NS(=O)(=O)c2ccc3[nH]c(=O)[nH]c3c2)cc1	.	.	.	.	75	.
N#C/C(=C\c1ccccc1Cl)C(=O)NC(=O)Oc1ccccc1	.	.	.	.	.	.
O=C(NC1CCCCC1)N1CCN(C(=O)c2ccco2)CC1	.	.	.	.	.	.
O=C(CN1CCN(S(=O)(=O)c2ccc(Br)cc2)CC1)Nc1ccccc1F	54	.	.	.	.	84
CCc1cccc2c(SC(C)C(=O)NCC3CCCO3)nc(-c3ccccc3)nc12 (configuration not stated)	.	.	.	.	61	.
CCCN1C(=O)C(O)(CC(=O)c2ccc3c(c2)OCCO3)c2ccccc21 (configuration not stated)	.	.	.	.	.	76
O=C(NCc1ccco1)c1cccs1	.	.	.	.	.	.
CC(C(=O)NC1CCCCCC1)N(c1ccccc1)S(C)(=O)=O (configuration not stated)	.	.	.	.	.	.
SMILES	PostGolgi ctrl	CYP2C9 activ	CYP2C19 activ	PostGolgi yeast	CYP2C9 inhib	CYP2C19 inhib
Cc1nnc(SCC(=O)N/N=C/c2cn(-c3ccccc3)nc2-c2ccccc2)n1-c1ccccc1	.	.	.	.	53	.
CCN(CC)c1ccc2c(Cl)cc(=O)oc2c1	30	.	.	.	.	.
COc1cccc2cc(/C(C)=N/Nc3nc(-c4cc(C)ccc4C)cs3)c(=O)oc12	.	.	.	.	.	.
CCSc1nc(C)cc(C)c1S(=O)(=O)c1ccccc1C	30.8	.	.	.	.	.
CCOC(=O)CCCc1sc(N)nc1-c1[nH]c(=O)[nH]c1C	.	.	.	.	.	.
COc1ccc(S(=O)(=O)N2CCN(C)CC2)c2ccccc12	.	.	.	.	.	.
O=S1(=O)C=C(Oc2ccc3ccccc3c2)c2ccccc21	34.0	.	.	.	.	.
CC(C(=O)NC1CCCC1)N(C(=O)c1ccc(-c2ccccc2)[nH]1)c1ccccc1F (configuration not stated)	.	.	.	.	61	70
COc1ccc(S(=O)(=O)NCC(=O)N(CC(=O)NCC2CCCO2)c2c(C)cccc2C)cc1 (configuration not stated)	.	.	.	.	68	.
CC[C@@H](C)[C@H](NC(=O)C1CCN(C(=O)[C@@H](NS(=O)(=O)c2ccc(C)cc2)C(C)C)CC1)C(=O)O	.	.	.	.	.	.
Fc1ccc(Cc2nnc(-c3cccs3)o2)cc1	.	/	/	.	/	/
O=C(CCC1CCCC1)N1CCC(N2CCN(c3ccccc3)CC2)CC1	.	.	.	.	.	.
O=c1oc(-c2cccc(S(=O)(=O)N3CCOCC3)c2)nc2ccccc12	.	.	.	.	.	.
CN(C)c1ccc(NC(=O)Cn2c(=O)n(Cc3ccccc3)c(=O)c3ccccc32)cc1	.	.	.	.	.	.
O=C(CSc1ccccc1)Nc1ccc(S(=O)(=O)NCC2CCCO2)cc1 (configuration not stated)	.	.	.	.	91	.
CCC(C)NS(=O)(=O)c1ccc(-c2csnn2)s1 (configuration not stated)	.	.	.	.	.	100
CCOc1ccccc1NC(=O)c1ccc(F)c(S(=O)(=O)N2CCC3(CC2)OCCO3)c1	.	.	.	.	58	58
CC(C)(C)SCCNS(=O)(=O)c1ccc(F)cc1	.	.	.	.	.	.
COc1ccccc1N(C)S(=O)(=O)c1ccc(C(=O)OCC(=O)NCc2ccco2)cc1	.	.	.	.	88	.
Cc1noc(/C=C/N(C)C)c1S(=O)(=O)N1CCCC(C(=O)NCc2cccs2)C1 (configuration not stated)	.	.	.	.	68	.
COc1ccc([N+](=O)[O-])cc1NC1CCCCC1	.	.	.	.	.	.
CNC(=O)C1CC(=O)N/C(=N/N=C(\C)c2cccs2)S1 (configuration not stated)	.	.	.	.	.	.
C=CCOC(=O)C1=C(C)NC(C)=C(C(=O)OCC=C)C1c1ccc(O)cc1	/	.	.	/	100	100
CCOC(=O)C1=C(C)NC(=O)NC1c1ccc(OC)c(Cl)c1 (configuration not stated)	.	.	.	.	.	.
COc1ccc(OC)c(C(c2nnnn2CCc2ccccc2)N2CCC(C(N)=O)CC2)c1 (configuration not stated)	.	.	.	.	.	.
SMILES	PostGolgi ctrl	CYP2C9 activ	CYP2C19 activ	PostGolgi yeast	CYP2C9 inhib	CYP2C19 inhib
CCOC(=O)CSc1nc(C)c2ccccc2n1	.	.	.	.	.	.
CCN(CC)C(=O)c1ccc(CS(=O)(=O)c2ccc(OC)cc2)o1	.	/	/	.	/	/
CC(C)C(=O)Nc1nnc(CCN2CCCCC2)s1	.	.	.	.	.	.
COc1cc(C2C3=C(Nc4ncnn42)c2ccccc2CC3)cc(OC)c1OC (configuration not stated)	.	.	.	.	66	66
Cn1nnnc1SCCNCc1ccccc1F	.	.	.	.	.	79.0
O=S(=O)(Cc1ccccc1)N1CCCCC1	.	.	.	.	.	.
COc1ccc(-c2nc(-c3ccccc3)c(-c3cccs3)[nH]2)cc1OC	34	.	.	.	.	.

Bioassay records as filed in PubChem.
